# The list is not random: actives were taken first. Their share in the collection is about 3.9%.
# D1 antagonist: human D1 dopamine receptor antagonism; P21728; activity change, negative = inhibition, % at 10 µM; HEK293 TREx D1 cells, calcium flux, dopamine EC80; stronger effect = lower value; 360,000 tested, 3.2% active; in the data active = activity change below about -30%
#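 HEK293 T-REx cells expressing inducible, force-coupled D1 receptor; no-wash Ca dye, 30–90 min RT. Cmpd → 180 s read at 1 Hz → EC80 DA → 180 s read.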
# D1 PAM: enhances dopamine response at the human D1 receptor; P21728; AID 504651; potentiation, % at 10 µM; HEK293 TREx D1 cells, calcium flux, dopamine EC20 potentiation; 360,000 tested, 0.036% active; in the data active = potentiation above about 30%
# GALK inh: galactokinase (human) inhibition | Purified GALK, Kinase-Glo residual ATP luminescence | Potency, µM (top dose mostly 57.5 µM), usual class: inhibitors | 270,000 tested, 0.007% active
#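 ATP-depletion format; final 35 uM ATP, 100 uM D-galactose, 5 nM enzyme; pH 8.0 HEPES/Mg2+ buffer; 60 min RT; luminescence read 10 min after detection reagent.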
# USP2a block: USP2a (human) protease inhibition; O75604; USP2 core, Ub-CHOP2 coupled fluorogenic reporter, 485/531; Potency, µM (top dose mostly 38.3 µM), actives largely listed as inhibitors; 330,000 tested, 0.01% active; AID 463254
# Target sequence (O75604 whole entry, looked up): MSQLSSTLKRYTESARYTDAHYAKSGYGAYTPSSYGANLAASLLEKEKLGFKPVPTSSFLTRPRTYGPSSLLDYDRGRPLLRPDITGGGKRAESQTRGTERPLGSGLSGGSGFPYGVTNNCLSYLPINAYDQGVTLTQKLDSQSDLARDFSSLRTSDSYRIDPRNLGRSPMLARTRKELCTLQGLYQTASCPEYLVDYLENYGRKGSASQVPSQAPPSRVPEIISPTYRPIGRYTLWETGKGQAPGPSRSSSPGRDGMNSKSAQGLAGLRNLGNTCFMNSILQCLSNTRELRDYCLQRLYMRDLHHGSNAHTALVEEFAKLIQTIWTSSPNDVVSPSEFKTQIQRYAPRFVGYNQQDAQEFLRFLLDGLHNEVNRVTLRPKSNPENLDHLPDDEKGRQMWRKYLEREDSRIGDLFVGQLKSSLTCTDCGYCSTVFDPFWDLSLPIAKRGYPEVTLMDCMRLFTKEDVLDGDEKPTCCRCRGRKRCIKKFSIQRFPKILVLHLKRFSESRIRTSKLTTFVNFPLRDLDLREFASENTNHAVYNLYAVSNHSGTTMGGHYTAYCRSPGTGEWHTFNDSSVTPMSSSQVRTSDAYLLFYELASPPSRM
#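 USP2 core (10nM final) preincubated 30min RT with compound in 20mM Tris-HCl pH 8.0, 2mM CaCl2, 2mM beta-mercaptoethanol, 0.05% CHAPS; 25nM Ub-CHOP2 plus 25nM reporter substrate added, fluorescence (Ex485/Em531) read after 60min.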
# Eya2 inh: blocks the phosphatase activity of human Eya2; 330,000 tested, 0.006% active; recombinant Eya2, OMFP fluorescence dephosphorylation (OMFP is methylfluorescein phosphate); Potency, µM (highest dose often 76.9 µM), actives largely listed as inhibitors
#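 Eya2 protein (added as 0.2 uM solution) was preincubated with compound for 10 min at ambient temperature in 50 mM HEPES pH 7.5, 50 mM NaCl, 5 uM MgCl2, 0.05% BSA, 1 mM DTT. OMFP (added at 50 uM) then reacted 10 min; fluorescence read at 485/525 nm.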
# D1 ag: human D1 receptor agonism. activation, % at 2 µM. HEK293 T-REx D1 cells, calcium flux, agonist mode. P21728. AID 504660. 360,000 tested, 1% active; in the data active = activation above about 30%
#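 Inducible HEK293 T-REx D1 cells, force-coupled to calcium signalling, were plated at 4000 cells/well with tetracycline and held overnight at 30 C. After no-wash calcium dye loading, compound-evoked calcium rise over 180 s flagged agonists.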
# Numbers stand for hits; - = inactive; ? = inconclusive; . = not tested or not shown; ! = not confirmed by another sample. Unless noted, calls follow the shape of the dose curve; as a rule, active = well fitted inhibition curve with a large enough effect; inconclusive = small, poorly fitted or top-dose-only effect, or effect the other way; inactive = flat fitted curve, though single readings scatter.
SMILES,D1 antagonist,D1 PAM,GALK inh,USP2a block,Eya2 inh,D1 ag
CCC(C(=O)NCCc1ccccc1)n1nc(C)n2c(cc3sccc32)c1=O (configuration not stated),-,-,.,.,.,-
COc1cc(/C=C2/SC(=S)N(CC3CCCO3)C2=O)ccc1O (configuration not stated),-,-,-,-,-,87.2
COCCn1c(Br)nc2c1c(=O)n(C)c(=O)n2C,-,-,-,-,-,-
COc1cccc(N=Cc2c[nH][nH]c2=O)c1,-31,-,-,-,-,-
COc1cc(/C=N/NS(=O)(=O)c2ccc3ccccc3c2)ccc1OCc1ccc(C(=O)O)cc1,-30,-,-,-,-,-
Cc1ccc(C)c(N2CCN(C(=O)Cn3nc(Cc4cccnc4)c4ccccc4c3=O)CC2)c1,-,-,.,.,.,-
CC(C)c1ccccc1NC(=O)C(Cc1c[nH]c2ccccc12)NC(=O)OC(C)(C)C (configuration not stated),-,-,.,.,.,-
O=S(=O)(c1ccc(SCCOc2ccccc2Cl)nc1)N1CCCC1,-,.,.,-,-,38
CN1CCN(c2ccc(NC(=O)c3ccc(Cl)cc3Cl)cc2)CC1,-43.5,-,-,-,-,-
O=S(=O)(c1ccc(SCCOc2cccc(Br)c2)nc1)N1CCCC1,-,-,.,-,-,-
Cc1ccc(NC(=O)Cn2cc3c(n2)CCCCC3)cc1,-,-,.,.,.,39.7
Cc1cccc(C)c1NC(=O)CCSc1nc(-c2ccc3c(c2)OCO3)cc(C(F)(F)F)n1,-,-,.,.,.,-
O=C(NCCc1c[nH]c2ccccc12)c1ccc([N+](=O)[O-])cc1,-49,-,.,-,-,-
CCc1ccc(-c2cc(C)no2)cc1S(=O)(=O)NCc1ccc(OC)cc1,-,-,.,.,.,-
COc1ccc(OCC(O)CNC(=O)Nc2ccc(F)cc2)cc1 (configuration not stated),-38,-,-,-,-,-
Cc1[nH]c(C)c(S(=O)(=O)NCc2ccc(Cl)cc2)c1C(=O)N1CCCC1,-,33,-,-,-,-
COc1ccnc(N=CNOCc2cccc(Cl)c2Cl)c1C#N,-58,-,-,-,-,-
N#Cc1cccc(NC(=O)c2cc3c(s2)-c2ccc(Cl)cc2SC3)c1,-,-,.,.,.,-
COc1cc(CC(=O)OCC(=O)N2CC(=O)Nc3ccccc32)cc(OC)c1OC,-32.7,-,-,-,-,-
COc1ccc(NCc2cc3cc4c(cc3n(CC(=O)Nc3cccc(F)c3)c2=O)OCO4)cc1,-,-,.,.,.,152.9
CCc1ccc(NC(=O)c2ccc3c(O)c(S(=O)(=O)c4ccccc4)c(=O)[nH]c3c2)cc1,-,-,.,.,.,-
COc1ccc(C)cc1NC(=O)Nc1ccc2c(c1)CCC2,-43.5,-,-,-,-,-
COc1ccccc1CCNC(=O)Cc1ccc(NC(=O)N2CCSc3ncccc32)cc1,-,-,.,.,.,-
Nc1[nH]n2c(=O)c3c(nc2c1N=Nc1ccc(Cl)cc1)CCCC3,-49.8,-,-,-,-,-
O=C1c2cccnc2C(Nc2ccccc2Br)N1Cc1ccco1 (configuration not stated),-53,-,-,-,-,-
SMILES,D1 antagonist,D1 PAM,GALK inh,USP2a block,Eya2 inh,D1 ag
CCOc1ccc(CCNC(=O)c2ccc(CSCc3ccccc3C)o2)cc1OCC,-,-,.,.,.,36.3
COc1ccc(C(=O)NCCS(=O)(=O)NCc2ccc(F)cc2)cc1,-31,-,.,-,-,-
COc1cc(OC)cc(C(=O)N2CCN(C(=O)c3cccnc3)CC2)c1,-,-,-,-,-,-
O=C(CN1C(=O)c2ccccc2S1(=O)=O)N1CCOCC1,-34.3,-,-,-,-,-
CC(C)Sc1ncc(Cl)c(C(=O)Nc2nc3ccc(S(C)(=O)=O)cc3s2)n1,-,-,.,.,.,-
Cc1ccc(CNC(=O)CN(c2cccc([N+](=O)[O-])c2)S(C)(=O)=O)cc1,-35,-,-,-,-,-
CCCN1C[C@H](CSC)C[C@@H]2c3cccc4[nH]cc(c34)C[C@H]21,-88,-,-,-,-,51
O=C(NN1C(=O)/C(=C/c2ccc(O)c(O)c2)SC1=S)c1ccccc1,-,-,-,-,?,-
COc1ccc2oc(=O)cc(CN3CCN(c4ccc(F)cc4)CC3)c2c1,-,-,.,.,.,-
COc1ccc(CCNC(=O)C2(C)CCC(=O)N2Cc2ccc(F)cc2Cl)cc1OC (configuration not stated),-32.6,-,-,-,-,-
CCOc1ccc(C(=O)Nc2c(C(=O)Nc3ccccc3F)oc3ccccc23)cc1OCC,-,-,.,.,.,-
C#CCOCCOCCOCCNc1nc(N2CCN(C(=O)CCCCCCCCCCNC(=O)[C@H]([C@@H](C)CC)n3cc(CCCCN=C(N)N)nn3)CC2)nc(N2CCN(C(=O)CCCCCCCCCCNC(=O)[C@H](CCCCN)n3cc(C)nn3)CC2)n1,-,-,.,?,-,-
Cn1c(CNC(=O)CNC(=O)c2ccccc2)cc(=O)n(C)c1=O,-,-,-,-,-,-
CCOC(=O)c1cccc(NC(=O)Cn2ncc3c4ccccc4n(Cc4ccccc4)c3c2=O)c1,-,-,.,.,.,-
COc1ccccc1NC(=O)c1nnn(Cc2ccccc2)c1NC(C)=O,-48.0,-,-,-,-,-
CCOC(=O)c1ccccc1NC(=O)Cc1c(C(=O)O)c(C)cn1C,-,-,.,.,.,-
OCc1ccccc1OCCCN1CCC(Cc2ccccc2)CC1,-39.2,-,-,-,-,-
O=C(NCC1COc2ccccc2O1)c1ccc(NC(=O)c2ccco2)cc1 (configuration not stated),-30,-,-,-,-,-
COc1ccc(C(=O)NCc2cnn(C)c2)cc1OC1CCN(C(C)C)CC1,-,-,-,-,-,-
Cc1nnc2c(N3CCN(c4ccccc4)CC3)nc3ccc(C(=O)c4ccccc4)cc3n12,-,-,.,.,.,-
Cc1ccc(S(=O)(=O)NCCSCc2ccccc2)cc1,-30.0,-,-,-,-,-
CC(Sc1nnc(-c2ccco2)n1C)C(=O)NC1CCCC1 (configuration not stated),-,-,.,-,-,-
CC(=O)c1ccc(S(=O)(=O)N2CCC(NC(=O)Nc3cccc(F)c3)CC2)cc1,-34.3,-,-,-,-,-
Cc1cc2[nH]c3c(=O)n(Cc4ccccc4F)ncc3c2s1,-72!,-,.,.,.,-
CCOC(=O)N1CCC2(CC1)OC(=O)C(C)=C2C(=O)NCc1ccc(C)cc1,-,-,.,.,.,-
O=C(c1ccccc1)c1ccc2c(c1)OCCCO2,-40,-,-,-,-,-

# Screening results from PubChem.
